Measured values reported in PubChem BioAssay AID560 (The Scripps Research Institute Molecular Screening Center, 2006).
Screen size: about 65,000 compounds; about 980 (1.5%) were called active. Shown is part of a subset that was picked to be rich in actives. Unmarked numbers belong to inactive results.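 How the source made its calls: active means activation above the mean of all tested compounds plus 3 SD (cut at about 49% in these data); inactive means the rest.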

Biological target: Nuclear receptor ROR-alpha (Homo sapiens) (UniProt P35398)
Sequence (P35398 whole entry, looked up): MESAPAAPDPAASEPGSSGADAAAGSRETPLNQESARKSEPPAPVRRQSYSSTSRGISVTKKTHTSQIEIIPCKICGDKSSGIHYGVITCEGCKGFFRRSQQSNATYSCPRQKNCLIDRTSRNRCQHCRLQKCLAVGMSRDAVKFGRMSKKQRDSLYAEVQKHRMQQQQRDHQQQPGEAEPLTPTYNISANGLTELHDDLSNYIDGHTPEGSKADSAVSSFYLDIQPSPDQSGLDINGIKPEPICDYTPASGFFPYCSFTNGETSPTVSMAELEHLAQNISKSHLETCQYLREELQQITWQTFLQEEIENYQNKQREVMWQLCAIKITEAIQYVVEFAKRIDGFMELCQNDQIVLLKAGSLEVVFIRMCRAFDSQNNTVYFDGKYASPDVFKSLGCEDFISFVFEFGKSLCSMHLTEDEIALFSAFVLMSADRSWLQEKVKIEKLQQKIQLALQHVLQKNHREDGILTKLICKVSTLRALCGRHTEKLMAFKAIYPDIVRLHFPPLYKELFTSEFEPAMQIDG
Assay: activators of orphan receptor RORA, primary screen, cell-based, luminescence (AID 560);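 further: 0% = DMSO-treated RORA cells and 100% = added signal equal to DMSO minus mock-transfected cells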
Conditions: CHO-K1 Gal4-RORA LBD luciferase reporter, at 10 µM, hits give high values, percent increase over mock-subtracted basal signal

| Structure (SMILES) | activation |
| --- | --- |
| Cc1ccccc1-c1nnn(CC(=O)c2ccc(S(=O)(=O)N3CCCC3)cc2)n1 | -9.2% |
| COc1ccc(O)c(C(=O)c2cnc3onc(C(C)C)c3c2)c1 | 12.5% |
| CCCCOc1ccc(NC(=O)CSCC(=O)OCC)cc1 | -11.3% |
| CCN(C(=O)CSc1ncn[nH]1)c1cccc2ccccc12 | -6.5% |
| CCCS(=O)(=O)N1CCN(C(=O)c2cccs2)CC1 | -4.5% |
| CCOC(=O)c1c(C)c(C(=O)NCCc2ccc(S(N)(=O)=O)cc2)c(C)n1CC | 17.3% |
| CCn1c(SCCC(C)C)nnc1-c1c[nH]c2ccccc12 | 8.7% |
| Cn1c(=NC(=O)C2CC2)sc2cc(F)cc(F)c21 | 27.7% |
| O=C(Nc1ccc(Cl)cn1)c1cnn2cccnc12 | 62% (active) |
| CC(=NCC1CCCO1)c1c(O)[nH]c(=O)[nH]c1=O (stereo unspecified) | 2.9% |
| CCS(=O)(=O)N1CCC(C(=O)N2CCN(c3ccccc3)CC2)CC1 | -6.6% |
| CCOC(=O)c1cc(NC(=O)c2cccnc2)cc(C(=O)OCC)c1 | -17.2% |
| CC(C)c1nc2oc3c(N4CCN(C)CC4)ncnc3c2c2c1CCC2 | 13.9% |
| Cc1ccc(C)c(NC(=O)C2CCCN2C(=O)OC(C)(C)C)c1 (stereo unspecified) | -9% |
| COc1ccc(C)c2sc(=NC(=O)c3ccc(C#N)cc3)n(C)c12 | 84.6% (active) |
| O=C(Cn1cc2c(n1)CCCCC2)NCCN1CCOCC1 | -13.6% |
| Cc1cc(O)ccc1-c1cnc2ccccc2n1 | 30.5% |
| Cc1ccc(-c2noc(CN3CCN(Cc4ccccc4)CC3)n2)cc1 | -1.1% |
| O=C(Nc1ccccc1F)c1cc(S(=O)(=O)N2CCCCC2)cs1 | 0.6% |

| Structure (SMILES) | activation |
| --- | --- |
| CCOc1ccccc1NC(=O)Nc1cc(OC)ccc1OC | -19.1% |
| O=C(NC12CC3CC(CC(C3)C1)C2)N1CCCC(CO)C1 (stereo unspecified) | -9.5% |
| N#Cc1nc(COc2ccc(-c3ccccc3)cc2)oc1NCc1cccnc1 | -0.3% |
| Cn1c(COc2ccc(Cl)cc2)nc2ccccc2c1=O | 7.3% |
| N#C/C(=C1\CCCN1)c1nc(-c2ccccc2)cs1 | 6.4% |
| CCC(=O)NC(=Nc1nc2ccccc2s1)NC(=O)CC | 48.7% (active) |
| O=C(NCCN1CCOCC1)[C@H](Cc1ccccc1)N1C(=O)c2ccccc2C1=O | 3.1% |
| O=C(Nc1ccc(Oc2ccccc2)cc1)c1ccco1 | 22.9% |
| COc1ccc(N2CCN(C(=O)CSc3ncnc4c3cnn4-c3ccc(OC)cc3)CC2)cc1 | -12.8% |
| CC(=O)c1nc(N2C(=O)C3CC=C(C)CC3C2=O)sc1C (stereo unspecified) | 1.8% |
| O=C(Cc1nn[nH]n1)NCCC1=CCCCC1 | -13.7% |
| Cc1ccc(CN2C(=O)CCC2C(=O)NCCCN2CCCCC2C)cc1 (stereo unspecified) | 13.7% |
| CC(=O)N1CC2(C)CN(C(C)=O)CC(C)(C1)C2=O | -2% |
| CCN(CC)S(=O)(=O)c1cc(C(=O)Nc2ccccn2)ccc1C | 59.6% (active) |
| CCc1c(C)sc(NC(=O)OC)c1C(=O)N1CCOCC1 | -6.7% |
| COc1ccc(-n2ncc3c(N4CCCc5ccccc54)ncnc32)cc1 | 50.2% (active) |
| CC(C)(C)c1ccc(C(=O)CSc2ncn[nH]2)cc1 | 54.2% (active) |
| COC(=O)Cc1cc(=O)n(-c2nc3ccccc3s2)[nH]1 | -10.3% |
| O=C(CSc1nc2ccccc2[nH]1)c1cccs1 | 56.5% (active) |

| Structure (SMILES) | activation |
| --- | --- |
| COC(=O)c1cc(C(=O)OC)cc(N2C(=O)CC(N3CCN(c4ccccc4)CC3)C2=O)c1 (stereo unspecified) | 15.5% |
| CC(=O)OC(C(=O)NC1CCCCC1)c1ccccc1 (stereo unspecified) | -15.4% |
| COc1ccc(N2C(=O)C3CCCN3C2c2cccc(OC)c2)cc1 (stereo unspecified) | -2.9% |
| CC1CCc2sc3nc(N4CCN(CCO)CC4)n4ncnc4c3c2C1 (stereo unspecified) | 12.3% |
| Cn1nnc(NC(=O)CSc2ncn[nH]2)n1 | -7.4% |
| O=C(O)C1CCCCC1C(=O)Nc1ccc(Cl)cc1 (stereo unspecified) | -6.2% |
| Cc1cc(NC(=O)c2cnn3cccnc23)n(-c2ccccc2)n1 | 10% |
| Cn1c(=O)n(CCc2ccccc2)c(=O)c2c1nc1n2CCCN1c1ccccc1 | 8.2% |
| COc1cccc(CNC(=O)C2CCN(S(=O)(=O)c3cccc4cccnc34)CC2)c1 | -6.7% |
| Cc1nnc(SCC(=O)Nn2cnnc2)s1 | 2.5% |
| CC(Cc1cccs1)NC(=O)NC1CCCCC1 (stereo unspecified) | 31.7% |
| O=C(Nc1cccc(Cl)c1)OCc1ccccn1 | 69.9% (active) |
| Cc1cccc(-n2ncc3c(N4CCc5ccccc54)ncnc32)c1 | 2% |
| Cc1cccc(NC(=O)c2ccccc2NC(=O)C(C)(C)C)n1 | 17.7% |
| COc1cc(OC)c(C(=O)Nc2ccc(N(C)C)cc2)cc1OC | 58.1% (active) |
| Cc1ccc(-n2c(SCC(=O)Nc3ccc4c(c3)OCO4)nnc2-c2ccoc2C)cc1 | -1.7% |
| CC(C)(C)NC(=O)Cn1nnc(-c2ccccc2Cl)n1 | 65.9% (active) |
| CC(=O)Nc1cccc(-c2cnc3ccccc3n2)c1 | 72.9% (active) |
